Reference: PubChem BioAssay (NCATS)
The source made the active and inactive calls.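 Rule for the calls: active = compounds whose dose series gives a full or clear partial fitted curve of increased nuclear translocation; inconclusive = weak partial curve or effect only at the top dose; inactive = no dose-dependent translocation response.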

target: Glucocorticoid receptor (Homo sapiens) (UniProt P04150); assay: GR-GFP Redistribution (AID 450); settings: U2OS GR-GFP nuclear translocation, laser cytometry, 2 h; series mostly up to 20.6 µM
Sequence (P04150 whole entry, looked up): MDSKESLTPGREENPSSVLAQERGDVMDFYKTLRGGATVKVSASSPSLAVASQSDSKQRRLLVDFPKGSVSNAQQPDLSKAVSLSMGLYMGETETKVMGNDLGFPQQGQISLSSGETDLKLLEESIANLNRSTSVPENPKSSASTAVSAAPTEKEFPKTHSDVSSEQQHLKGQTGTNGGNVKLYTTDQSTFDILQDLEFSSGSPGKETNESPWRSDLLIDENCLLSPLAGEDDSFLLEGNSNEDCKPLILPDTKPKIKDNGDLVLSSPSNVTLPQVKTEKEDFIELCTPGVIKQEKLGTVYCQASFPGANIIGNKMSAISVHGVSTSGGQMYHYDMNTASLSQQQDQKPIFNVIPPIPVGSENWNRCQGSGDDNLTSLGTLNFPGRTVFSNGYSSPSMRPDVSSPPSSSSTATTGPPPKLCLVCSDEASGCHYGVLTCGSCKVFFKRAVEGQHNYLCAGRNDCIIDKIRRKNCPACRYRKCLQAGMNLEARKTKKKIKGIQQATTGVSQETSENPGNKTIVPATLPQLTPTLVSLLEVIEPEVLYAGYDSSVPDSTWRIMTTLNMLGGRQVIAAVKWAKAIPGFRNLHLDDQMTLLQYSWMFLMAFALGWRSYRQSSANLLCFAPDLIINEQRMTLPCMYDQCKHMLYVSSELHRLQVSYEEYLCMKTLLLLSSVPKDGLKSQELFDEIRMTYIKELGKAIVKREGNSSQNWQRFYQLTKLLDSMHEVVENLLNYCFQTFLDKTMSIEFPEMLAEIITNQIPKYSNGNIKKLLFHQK
Potency is the fitted concentration of half-maximal effect.

Potency, inactive:
Cc1ccc(C(=O)C2=C(O)C(=O)N(c3ncccn3)C2c2cccc(Cl)c2)o1 (stereo not given) > 20.6 µM
COc1ccc(C2N3CC4(C)CN2CC(C)(C3)C4O)cc1OC (stereo not given) > 20.6 µM
CCOc1ccc2nc(SCC(=O)Nc3ncccn3)[nH]c2c1 > 20.6 µM
COc1ccccc1N1CCN(C2CCN(C(=O)c3cc(OC)c(OC)c(OC)c3)CC2)CC1 > 20.6 µM
CCOc1nc(Oc2cccc(C(=O)O)c2)nc(Oc2cccc(C(=O)O)c2)n1 > 20.6 µM
CCCCOC(=O)CSC1=C(C#N)C(c2ccccc2OC)C(C#N)C(=O)N1 (stereo not given) > 20.6 µM
CC12CCC(=O)N1c1c(sc3nc(N4CCOCC4)c4c(c13)CCCC4)C(=O)N2 (stereo not given) > 20.6 µM
Fc1cnc(N2CCOCC2)nc1NCc1ccccc1 > 20.6 µM
CC1(C)CC(=O)C2=C(C1)OC(N)=C(C#N)C2C1C=CCCC1 (stereo not given) > 20.6 µM
CCC(C(=O)Nc1nccs1)(C(F)(F)F)C(F)(F)F > 20.6 µM
COC(=O)CC1=C(C(=O)OC)C(c2cccc(OCC(N)=O)c2)C(C#N)=C(N)O1 (stereo not given) > 20.6 µM
CSc1nnc2n(C3CCCCC3)c(=O)c3c4c(sc3n12)CCCC4 > 20.6 µM
CCOC(=O)C1=C(C)N=C2SC(C)C(=O)N2C1c1cccc(F)c1 (stereo not given) > 20.6 µM
COc1ccccc1NC(=O)c1c(C)cc(=O)oc1C > 20.6 µM
O=C(CCC1CCCC1)N1CCC(N2CCN(c3ccccc3)CC2)CC1 > 20.6 µM
CCCCOC(=O)CCc1nc2ccccc2[nH]1 > 20.6 µM
COn1c(SC2CCCCC2)nc2ccccc2c1=O > 20.6 µM
Cc1ccc(S(=O)(=O)NCC(=O)OCN2C(=O)c3ccccc3C2=O)cc1 > 20.6 µM
Cc1cc(O)c(C(C)C)cc1N=C1CSC(=O)N1 > 20.6 µM
COc1cccc(C2C(C(=O)c3sc(C)nc3C)=C(O)C(=O)N2CCN2CCOCC2)c1OC (stereo not given) > 20.6 µM
COCCN(C(=O)Nc1ccccc1)c1ccccc1C > 20.6 µM
CSc1nnc(N(CCC#N)CCC#N)s1 > 20.6 µM
C/C(NC(=O)c1cccs1)=C1\C(=O)C[C@@H]2[C@H]1C2(C)C > 20.6 µM
O=c1c2c3c(sc2n2cnnc2n1C1CCCCC1)CCC3 > 20.6 µM
CCCCCOC(=O)C(C)c1c(C)[nH]c(=S)[nH]c1=O (stereo not given) > 20.6 µM
CCn1c(SCC(=O)NCc2ccco2)nnc1-c1ccc(N)cc1 > 20.6 µM
COc1ccccc1N(Cc1cc2cccc(C)c2[nH]c1=O)C(=O)C(C)C > 20.6 µM
Cc1cccc(-c2nc(C#N)c(NC3CCCCC3)o2)c1 > 20.6 µM
COc1ccc(C(=O)/C=C/Nc2cccc(C)n2)cc1OC > 20.6 µM
CSc1nc(N)nc(SCC(=O)CC(=O)OC(C)C)c1C#N > 20.6 µM
c1ccc(SCc2nc3ccccc3[nH]2)nc1 > 20.6 µM
O=C(c1coc(=O)c(Br)c1)N1CCOCC1 > 20.6 µM
COC(=O)c1cc(S(=O)(=O)N2CCOCC2)c(N2CCOCC2)cc1N1CCOCC1 > 20.6 µM
CCCCOc1ccccc1P(=O)(O)CP(=O)(c1ccccc1)c1ccccc1 > 20.6 µM
CN(C)CCCN(CCCNC(=O)/C=N/O)Cc1ccccc1 > 20.6 µM
CCCCc1nc(N2CCOCC2)c(C#N)c2c1COC(C)(C)C2 > 20.6 µM
O=C(NCc1ccco1)c1ccc(=O)oc1 > 20.6 µM
O=C1C(=O)N(Cc2cccnc2)C(c2ccccn2)/C1=C(/O)c1ccc(F)cc1 (stereo not given) > 20.6 µM
COc1cccc(C2/C(=C(/O)c3ccc(C)cc3)C(=O)C(=O)N2Cc2ccco2)c1 (stereo not given) > 20.6 µM
COC(=O)COc1ccc(Oc2nc(SC)nc(N(C)C)n2)nn1 > 20.6 µM
